VLA-4 inh: inhibition in human VLA-4 binding assay, primary screen, VLA-4 allosteric modulator project, MLPCN library, flow cytometry, VLA-4 expressing cells. Integrin alpha-4 (Homo sapiens), P13612. ligand binding flow cytometry. inhibition, % (about 7 µM as worked out from the volumes in the protocol). 330,000 tested, 0.2% active; in the data active = inhibition above about 50%
Pemphigus Ab inh: inhibitors of pemphigus antibody binding to DSG3, primary screen, biochemical, bead-based, flow cytometry, scFv-GFP. Desmoglein-3 (Homo sapiens), P32926. DSG3-coupled beads, scFv-anti-DSG3-GFP binding; hits give low values. binding (percent of control), % at 10 µM. 310,000 tested, 0.48% active. AID 588358, 2011;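 active = binding more than 3 SD below its plate's average and above zero; inconclusive = below that plate limit but binding exactly zero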;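 also: hits lower antibody fragment binding to DSG3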
GASC-1 inh: inhibitors of GASC-1 histone demethylase, primary screen, biochemical, fluorescence, DELFIA europium; GST-JMJD2C(1-420) H3K9me3 demethylation; inhibition, % at 2.35 µM; 330,000 tested, 0.069% active;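 active = more than half of a compound's replicate wells show inhibition beyond 50%, single wells judged on their own value; inconclusive = some, but no more than half, of replicates pass 50% inhibition; inactive = no replicate passes 50% inhibition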;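 also: signal counts dimethyl H3K9 product captured on neutravidin plate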
PREPL inh: PREPL enzyme inhibitors, primary screen, biochemical, fluorescence polarization. Prolyl endopeptidase-like (Homo sapiens), Q4J6C6. recombinant PREPL, fluorescence polarization activity-based probe. inhibition, % at 5.96 µM. 320,000 tested, 0.68% active. AID 2751, 2010
GRK2 aptamer HTS: compounds blocking aptamer binding on GRK2 – biochemical, human GRK2, bead flow cytometry, HTS, primary screen | Beta-adrenergic receptor kinase 1 (Homo sapiens), P25098 | FAM-aptamer displacement from GRK2 | inhibition of aptamer binding, % at 10 µM | 330,000 tested, 0.59% active | AID 488847, 2010;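 active = inhibition of aptamer binding above 40%, roughly 3 SD of noise, on plates passing a quality check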;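 also: median bead fluorescence of bound FAM aptamer so fluorescent compounds give negative values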
PREPL inh cf: human PREPL enzyme inhibitors, confirmation, biochemical, fluorescence polarization. shares compounds with PREPL inh. recombinant PREPL, fluorescence polarization activity probe. inhibition, % at 5.96 µM. 2,000 tested, 67% active. AID 2803, 2010
Numbers stand for hits; n = inactive; u = inconclusive; x = no result shown; ! = a repeat was not active. A selection: hits, their analogues and other compounds. The true share with any hit is near 1.6%. Rule as the data show it, unless noted: active = inhibition above about 43%; inactive = the rest.

SMILES	VLA-4 inh	Pemphigus Ab inh	GASC-1 inh	PREPL inh	GRK2 aptamer HTS	PREPL inh cf
CC(=O)C1=C(C)NC(SCC(=O)c2ccc(Cl)cc2)=C(C#N)C1c1ccco1 (stereo not drawn)	n	n	n	n	n	x
CS(=O)(=O)N(CC(=O)N1CCCC1)Cc1ccc(Cl)c(Cl)c1	n	n	n	n	n	x
CN1C(=O)C(C)(C)c2cc(S(=O)(=O)N(C)Cc3ccccc3)ccc21	n	n	n	n	n	x
Cc1cccc(C)c1NS(=O)(=O)c1ccc(-c2cnc(C3CC3)o2)cc1	n	n	n	n	n	x
CCOC(=O)c1c(-c2cccs2)csc1NC(C)=O	n	n	n	n	n	x
COc1ccc(C(=O)c2coc3ccc(O)c(CN4CCOCC4)c23)cc1	n	x	n	53	n	57
CCS(=O)(=O)c1ccc2c(c1)N(S(=O)(=O)c1ccc(Cl)cc1)CC(C(=O)O)O2 (stereo not drawn)	n	n	n	n	n	x
N#C/C(=C\c1cccnc1)c1nc2ccccc2[nH]1	n	n	n	56.1	n	n
COc1cc(/C=C2/C(=O)NN(c3cccc(C)c3)C2=O)ccc1OC(=O)c1ccco1	n	n	n	56	n	n
CN1CCN(c2nc(-c3ccccc3Cl)nc3ccccc23)CC1	n	n	n	x	n	x
O=C(CCOc1ccccc1)Nc1ccnn1C1CCN(CCc2ccccc2)CC1	n	n	n	n	n	x
COc1ccc2c(c1OC)C(=O)OC2C1c2c(cc3c(c2OC)OCO3)CCN1C (stereo not drawn)	n	n	n	n	n	x
CCc1ccc(OCC(=O)N/N=C2\CC(=O)c3ccccc32)cc1	n	n	n	54	n	n
Cc1ccc(NC(=O)N2CCOCC2)c(C)c1	n	n	n	87	n	n
Cc1ccc(N2C(=O)CC(N3CCN(c4ccc(F)cc4)CC3)C2=O)c(C)c1 (stereo not drawn)	n	n	n	n	n	x
COc1cc(C(=O)NC(=S)Nc2ccc(N3CCCC3)cc2)cc(OC)c1OC	n	n	n	69	n	46
COc1ccc(/C=C2/SC(=S)N(CC(=O)O)C2=O)cc1OCc1ccc(Cl)cc1	n	n	n	66.1	n	66.5
COc1ccc2noc3c2c1C(=O)c1ccccc1-3	n	n	n	50	n	n
COc1cc2cc3c(N)c(C(=O)NCc4ccco4)sc3nc2cc1OC	n	n	n	46	n	57
CCCNC(=O)c1cc(S(=O)(=O)N2CCc3ccccc32)cn1C	n	n	n	n	n	x
CCCCCNc1nc(N2CCCC2)c2c(c1C#N)CCN(C)C2	n	n	n	55	n	57
COc1ccc(NCc2nc3ccccc3n2CCOc2ccccc2)cc1	n	n	n	n	n	x
Cc1c(C)n(C)c2ccc(C(=O)NCCCN3CCN(c4ccccc4F)CC3)cc12	n	n	n	44	n	n
CN(C)CCCN1c2ccccc2Sc2ccc(Cl)cc21	n	n	n	45.4!	n	45.1
CN1CCN(c2ccc(NC(=O)COc3ccccc3Cl)cc2)CC1	n	n	n	44	n	n
SMILES	VLA-4 inh	Pemphigus Ab inh	GASC-1 inh	PREPL inh	GRK2 aptamer HTS	PREPL inh cf
CNC[C@@H]1Oc2ccc(NC(=O)Nc3cccc4ccccc34)cc2C(=O)N([C@@H](C)CO)C[C@@H]1C	n	x	n	49.6	n	46.1
OCCN1CCN(CCCN2c3ccccc3Sc3ccc(Cl)cc32)CC1	n	x	n	47.8	n	n
CC(=O)N1CCN(c2ccc(NCc3ccc(-c4ccc(Br)cc4)o3)cc2)CC1	n	n	x	71	n	66
CC(C)CCCN1C(N(C)C)=NC[C@@H]1Cc1ccccc1	n	n	n	n	n	x
N#C/C(=C/c1ccc(N2CCCC2)c([N+](=O)[O-])c1)c1nc2ccccc2[nH]1	n	n	n	n	n	x
Cc1c(CCOC(=O)c2ccc(Cl)cc2Cl)sc[n+]1CC(=O)c1ccccc1	n	n	n	n	n	x
C=CCn1c(SCc2ccc(F)cc2)nc2c1c(=O)[nH]c(=O)n2C	n	n	n	n	n	x
Cc1ccnc(NS(=O)(=O)c2ccc(NC(=O)c3cc(=O)c4ccccc4o3)cc2)n1	n	n	n	n	n	x
CC(=O)N1CCN(c2ccc(NCc3ccc(Br)o3)cc2)CC1	n	n	n	44	n	45
C/C=C\C(=O)Nc1cccc(C2=NOC3(C2)C[C@@H](C(N)=O)N(C(=O)C2(C)CC2)C3)c1 (stereo partly drawn)	n	n	n	n	n	x
Cc1ccn2c(-c3csc(NCc4ccccc4)n3)c(C)nc2c1	n	n	n	45	n	45
Cc1ccc(-c2[nH]c3cc(C(=O)NCCCn4ccnc4)ccc3c(=O)c2O)cc1	n	x	n	55.0	n	n
C#CCOCCOCCOCCNc1nc(N2CCN(C(=O)CCCCCCCCCCNC(=O)[C@H]([C@@H](C)CC)n3cc(CCCCCN)nn3)CC2)nc(N2CCN(C(=O)CCCCCCCCCCNC(=O)[C@@H]([C@H](C)O)n3cc(C)nn3)CC2)n1	n	n	n	46	n	n
COc1ccc(C(C(=O)NC2CCCCC2)N(Cc2cccnc2)C(=O)c2snc(C(N)=O)c2N)cc1 (stereo not drawn)	n	n	n	n	n	x
Cn1c(=O)[nH]c(=O)c2c1nc(CN1CCN(c3cccc(Cl)c3)CC1)n2CCN1CCOCC1	n	n	n	46	n	n
COCC1CCN(Cc2c(C(=O)N3CCOCC3)nc3c(C)cccn23)C1 (stereo not drawn)	x	n	x	x	x	x
CN1CCc2c(sc3c2C(=O)NC(c2cn(Cc4ccccc4)c4ccccc24)N3)C1 (stereo not drawn)	n	n	n	55	n	61
Nc1cc(Cl)ccc1C(=O)OCC(=O)N1CCCC1	n	n	n	n	n	x
O=C(CC12CC3CC(CC(Br)(C3)C1)C2)NCc1ccccc1	n	n	n	n	n	x
C#CCOCCOCCOCCNc1nc(N2CCN(C(=O)CCCCCCCCCCNC(=O)Cn3cc(CCCCCN)nn3)CC2)nc(N2CCN(C(=O)CCCCCCCCCCNC(=O)[C@H]([C@@H](C)CC)n3cc(CCCCCN)nn3)CC2)n1	n	n	x	62.1	n	56.5
Brc1csc(/C=N/Nc2nc3ccccc3s2)c1	n	n	n	54	n	n
COc1ccc(C(=O)c2coc3ccc(O)c(CN4CCCC4)c23)cc1	n	n	n	55	n	54
O=S(=O)(c1cccc(F)c1)N1CCN(c2nc(-c3cccnc3)nc3ccccc23)CC1	n	x	n	n	n	x
O=C1/C(=C/c2ccccc2F)SC(=S)N1CCC(=O)N1CCCCC1CCO (stereo not drawn)	n	n	n	46	n	43

Screens deposited in PubChem BioAssay by several laboratories.
